Test results reported in PubChem BioAssay (Tox21).
Inconclusive results are not listed. Where a call stands in place of a potency, no number is given. Calls of active or inactive are those of the source. Calls follow the shape of the full dose curve.

Test: qHTS assay for small molecules that induce genotoxicity in human embryonic kidney cells expressing luciferase-tagged ATAD5 - cell viability (AID 651634); also: nearly all actives have a fitted effect of over 25% in size
Conditions: HEK293T ATAD5-luc cells viability, CellTiter-Fluor, 15.5 h; series mostly up to 83.3 µM
Source text: National Center for Advancing Translational Sciences [NCATS]
NIH Chemical Genomics Center [NCGC]
U.S. Environmental Protection Agency [EPA]
National Institutes of Environmental Health Sciences [NIEHS]
National Toxicology Program [NTP]
U.S. Food and Drug Administration [FDA]
Enhanced Level of Genome Instability Gene 1 (ELG1; human ATAD5) protein levels increase in response to various types of DNA damage. Using a luciferase reporter-gene tagged with ElG1, a cell-based assay [developed by Kyungjae Myung, NHGRI, NIH] was used to measure the induction of ATAD5 in human embryonic kidney cells (HEK293T). So, increase in luciferase activity can be used to identify the compounds that cause genetic stress. In addition to genotoxicity, these cells were also used to test for cytotoxicity by measuring the protease activity within live cells.
Tox21 Assay Protocol Summary:
For cytotoxicity screening, 2,000 cells in 5 uL/well were dispensed into white, solid-bottom 1536-well plates using a Multidrop Combi (Thermo Scientific) dispenser. Following transfer of 23 nL compound or DMSO vehicle by a pin tool, the plates were incubated 15.5 hr at 37C and 5% CO2. 1 ul CellTiter-Fluor reagent (Promega, Madison, WI) was then added to each plate and following 30 min incubation at 37C, fluorescence intensity was quantified on a ViewLux CCD-based plate reader.
Potency is read from the fitted curve at half-maximal effect.

| Compound | Potency |
| --- | --- |
| CCCNCC(O)COc1ccccc1C(=O)CCc1ccccc1 (stereo not given) | inactive |
| S=C([S-])NCCNC(=S)[S-].[Mn+2] | inactive |
| CCCCCC[C@@H](O)C/C=C\CCCCCCCC(=O)OC | inactive |
| C[N+]1(C)CCC(OC(=O)C(O)(c2ccccc2)C2CCCC2)C1 (stereo not given) | inactive |
| CC(=O)c1ccc2c(c1)N(CCCN(C)C)c1ccccc1S2 | inactive |
| CCCCC(=O)OCC(=O)[C@H]1[C@H](C)C[C@H]2[C@@H]3C[C@H](F)C4=CC(=O)C=C[C@]4(C)[C@@]3(F)[C@@H](O)C[C@@]21C | inactive |
| CC(=O)OC[C@H]1O[C@@H](n2ncc(=O)[nH]c2=O)[C@H](OC(C)=O)[C@@H]1OC(C)=O | inactive |
| C=CC(=O)OCCOc1ccccc1 | inactive |
| O=C(O)c1ccco1 | inactive |
| Nc1c(CC(=O)O)cccc1C(=O)c1ccc(Br)cc1 | inactive |
| N=c1ccn2c(n1)O[C@H]1[C@H](O)[C@@H](CO)O[C@H]12 | inactive |
| ClCCOCCOCCCl | inactive |
| CCCCCCc1ccc(-c2ccc(C#N)cc2)cc1 | inactive |
| O=C(O)C(S)C(S)C(=O)O (stereo not given) | inactive |
| Cc1nn(C)c(Oc2ccccc2)c1/C=N/OCc1ccc(C(=O)OC(C)(C)C)cc1 | inactive |
| c1cc(CCCc2ccncc2)ccn1 | inactive |
| CCOC(=O)NCCOc1ccc(Oc2ccccc2)cc1 | inactive |
| c1ccc(-c2ccccn2)nc1 | inactive |
| CCC(C)c1cc(C(C)(C)C)c(O)c(C(C)(C)C)c1 (stereo not given) | inactive |
| O=C(O)c1nc(Cl)c(Cl)c(Cl)c1Cl | inactive |

| Compound | Potency |
| --- | --- |
| O=S(c1cc(Cl)cc(Cl)c1O)c1cc(Cl)cc(Cl)c1O | inactive |
| CC1CCC(=O)C1=O (stereo not given) | inactive |
| Cc1ccccc1S(=O)(=O)O | inactive |
| O=[N+]([O-])c1ccc2[nH]ncc2c1 | inactive |
| O=C1OC(CN2CCOCC2)CN1/N=C/c1ccc([N+](=O)[O-])o1 (stereo not given) | inactive |
| COc1cc(Cl)c(OC)cc1N | inactive |
| CCCCCCCCCCCc1ccccc1 | inactive |
| c1ccc(C(O[C@H]2CCCN(CCc3ccc4c(c3)OCO4)C2)c2ccccc2)cc1 | inactive |
| COc1cccc(N(C)C(=S)Oc2ccc3c(c2)CCCC3)n1 | inactive |
| O=C(c1ccc(F)cc1)C1CCN(CCn2c(=S)[nH]c3ccccc3c2=O)CC1 | inactive |
| Nc1cc(C(=O)O)c(O)c(S(=O)(=O)O)c1 | inactive |
| O=C(Nc1ccccc1)c1ccccc1O | inactive |
| CC1=CC=C(C(C)C)CC1 | inactive |
| Cc1cccc(C)c1OCC(=O)N[C@@H](Cc1ccccc1)[C@@H](O)C[C@H](Cc1ccccc1)NC(=O)[C@H](C(C)C)N1CCCNC1=O | 26.6 µM (active) |
| CCN(CC)CCNc1ccc(CNC=O)c2sc3ccc(OC)cc3c(=O)c12 | 4.86 µM (active) |
| CC(C)=CCC/C(C)=C/CC/C(C)=C/CO | inactive |
| O=P(O)(OCc1ccccc1)OCc1ccccc1 | inactive |
| COc1cc2nc(N3CCN(C(=O)C4COc5ccccc5O4)CC3)nc(N)c2cc1OC (stereo not given) | inactive |
| CCCCC/C=C\C/C=C\CCCCCCCC(=O)NC(C)c1ccccc1 (stereo not given) | inactive |
| CCC(Cl)CCC(Cl)C(Cl)CC(Cl)C(Cl)C(Cl)CCl (stereo not given) | inactive |
